ChEMBL document CHEMBL4888484, “Replenishing the malaria drug discovery pipeline: Screening and hit evaluation of the MMV Hit Generation Library 1 (HGL1) against asexual blood stage Plasmodium falciparum ,using a nano luciferase reporter read-out” (2022)
Among all 4,800 compounds or so, about 410 (8.5%) showed an effect of 50% or more. The entries come from a sample that favours strong results as a whole.

These compounds were tested on Plasmodium falciparum (assay: Confirmatory screen in NF54 pLDH assay, in single point, at 2uM, 72h). Conditions: timepoint 72 hour.
Assay type: functional, Erythrocyte

SMILES | % Inhibition
Fc1cc(Cl)cnc1N1CCC2(CCOCC2)C1 | 12%
Cc1cccc(NC(=O)CCC(=O)OCC(F)(F)C(F)F)c1C | 1%
COc1ccccc1CNCCNC(=O)c1ccncc1 | 9%
CCOc1cc(Cl)ccc1C(=O)NC1CCN(C[C@H]2CCOC2)CC1 | 5%
Cc1ccc(OCCNc2cc([C@H]3C[C@H](N)C3)nc(C3CC3)n2)cc1C | 25%
COc1cccc(NC(=O)Nc2ccc3c(c2)NC(=O)C(C)(C)O3)c1 | -4%
Cc1ccccc1[C@H]1CC(=O)Nc2c1c(C)nn2-c1nncc(-c2ccc(Cl)cc2)n1 | 15%
COc1cccc(C(=O)Nc2noc(-c3cccc(OC)c3)c2-c2ccc(Cl)cc2)c1 | -19%
COCCN(CC1CN(Cc2ccccc2OC)CC1c1ccccc1OC)C(=O)COC (stereo not drawn) | 0%
O=C(NS(=O)(=O)C1CCOCC1)c1csc(-c2ccco2)n1 | -10%
CC1(C)C(=O)NCCN1C(=O)c1ccc2nccnc2c1 | 9%
CC1COCCC1NCc1ncn(Cc2cccc(F)c2)n1 (stereo not drawn) | -4%
COc1ccc(C(=O)N2CC[C@H](c3nc(C4CCOCC4)no3)C2)cc1OC | 11%
O=C(O)c1cc(-c2ccc3c(c2)OCCO3)nc2c(Br)cc(Br)cc12 | 3%
c1cc(-c2nc3cc4ccccc4cc3[nH]2)nc(-c2nc3cc4ccccc4cc3[nH]2)c1 | 97%
CC(C)NC(=O)N(C)Cc1ccc(F)cc1 | 8%
Cc1cc(C)cc(-n2c(=O)c3sccc3n(CC(=O)NCc3ccccc3Cl)c2=O)c1 | -17%
C#CCN(CCCc1ccccc1C)[C@H]1CCS(=O)(=O)C1 | -23%
COc1ccc([C@H](C(=O)Nc2ccc(N(C)C)cc2)N(Cc2ccccc2)C(=O)Cc2ccccc2)cc1OC | -14%
CCNC(=O)c1ccc(-c2nc(CS(=O)(=O)c3ccccc3)c(C)o2)cc1 | -10%
COc1cccc(-n2c(C)cc(C(=O)N3CCNC(=O)CC3)c2C)c1 | -5%

SMILES | % Inhibition
CC(C)c1nc(C(=O)Nc2[nH]c(=O)ncc2F)cs1 | 83%
COc1ccc(Cl)cc1S(=O)(=O)c1cnc(N2CCOCC2)nc1N | 10%
CCCCCNC(=O)NCc1ncoc1C | 4%
COc1ccc(CNCCC2C(C)CN(C)C(C)C2Cc2ccccc2)cc1 (stereo not drawn) | 66%
COc1ccc(NC(=O)CCC(=O)N2CCc3ccccc3C2)cc1 | 6%
O=C(Nc1nnc(C2CC2)s1)[C@@H]1Cc2ccccc2O1 | 5%
Cc1ccc(NCc2ccc(OCc3cccc4ccccc34)c(Br)c2)cc1 | 11%
COc1ccc(-c2nccn3cc(C(=O)NCCN(C)C4CCCCC4)nc23)cc1 | 5%
CN1CCCN(c2ccc(NC(=O)c3nn(-c4ccccc4)c(=O)c4ccccc34)cc2F)CC1 | 68%
N#Cc1c(-c2ccccc2)cc(-c2ccccc2)n(C(=O)c2ccc(F)cc2)c1=O | 9%
COc1ccc(C(=O)c2c[nH]c(C(=O)NC[C@H]3CCCO3)c2)cc1 | 3%
COc1ccc(CCNC(=O)c2cc3c(=O)[nH]c(C)cn3n2)cc1OC | 8%
CCc1cc(O)nc(CN2CCCC2C(O)C(F)(F)F)n1 (stereo not drawn) | -4%
O=C(Nc1[nH]c(=O)ncc1F)c1coc(-c2ccccc2)n1 | 71%
CCn1cc(Cl)c(C(=O)N2N=C3/C(=C/c4ccc5c(c4)OCO5)CCCC3C2c2ccc3c(c2)OCO3)n1 (stereo not drawn) | 8%
Cc1cc(C)c2nc(C)cc(Nc3ccc(O)cc3)c2c1 | 103%
CNC(=O)[C@@H]1C[C@H](NCc2cc(OC)c(OC)c(OC)c2)CN1CC(c1ccccc1)c1ccccc1 | 50%
Cc1ccc(S(=O)(=O)Cc2nc(-c3ccc(C(=O)Nc4c(C)cccc4C)cc3)oc2C)cc1 | 13%
COc1ccccc1CC(=O)N(c1nc(C)cs1)C1CC1 | -8%
O=C(Nc1cccc(Cl)c1)c1ccc(-c2cnc(N3CCCC3)nc2)cc1 | -19%
COc1ccc([C@@H]2C=C(c3ccc(Cl)cc3)N=C3NC(NC(=O)c4ccccc4OC)=NN32)cc1 | 89%

SMILES | % Inhibition
C#CCNC(=O)[C@H](C#N)c1nc(C)c(C)s1 | 10%
C[C@H](Nc1ccc(N2CCOCC2)nc1)c1cccc(CO)c1 | 11%
Cc1ccc(NC(=O)CN2N=C(C(=O)Nc3ccccc3)CCC2=O)cc1 | -10%
COc1ccc(C(=O)C[n+]2nc(CNc3ccc(Br)cc3)n3c2CCCCC3)cc1 | 82%
CCc1ccc(-c2cc3c(=O)n(CC(=O)N4CC(C)CC(C)C4)ncn3n2)cc1 (stereo not drawn) | 11%
O=C(Cn1c(=O)n(-c2cc(F)cc(F)c2)c(=O)c2sccc21)NCc1ccc(F)cc1F | -2%
Cc1cccc(C)c1NC(=O)c1cc(-c2cccc3ccccc23)[nH]n1 | 11%
CN1CCC[C@H](C(=O)Nc2nc(C3CC3)cs2)C1 | -2%
O=C(Nc1cccc(OCCn2cncn2)c1)[C@@H]1CCCc2ccccc21 | -19%
CC(C)c1ccc(S(=O)(=O)Nc2ccc3nc(NC(=O)c4ccccc4)sc3c2)cc1 | 6%
CCn1cc(Cl)c(-c2nnc(-c3cccs3)o2)n1 | 0%
COc1ccc(S(=O)(=O)N2CCC(c3cc(N)on3)CC2)cc1Cl | 40%
COc1ccc(CNC(=O)Nc2ccc3c(c2)N(C(=O)c2ccccc2)CCC3)cc1OC | 11%
CCCCCC1CCC(c2ccc(-c3ccc(CC)cn3)cc2F)CC1 (stereo not drawn) | 7%
COC(=O)[C@](Nc1ccc(Oc2ccccc2)cc1)(c1cc(C)c(O)c(C)c1)C(F)(F)F | 7%
CC1CCN(C(=O)NCC2CCC(F)(F)CC2)CC1n1ccnc1 (stereo not drawn) | 12%
C[C@H](NS(C)(=O)=O)C(=O)NC(C)(C)Cc1ccccc1Cl | 2%
CC(C)C(CNCc1nnn(C)n1)C(C)C | 11%
COc1ccc2oc(-c3ccc(CNC(=O)c4cccnc4)cc3)nc2c1 | 6%
CC(=O)Nc1cccc(NC(=O)[C@H]2CC[C@H](Cn3c(O)nc4ccccc4c3=O)CC2)c1 | 5%
C[C@H](O)CNCc1ccc(Cl)cc1Cl | 1%
